# Publication PMC7862700, “An all-to-all approach to the identification of sequence-specific readers for epigenetic DNA modifications on cytosine”
# What was measured:
# Experiment in all cases: DAPPL (digital affinity profiling via proximity ligation, sequencing); 10 mM Tris-HCl pH 7.5, 50 mM NaCl, 1 mM DTT, 4% glycerol, room temperature, 30 min; GST-TFs on glutathione beads, 16-mer random dsDNA library, 0.1% formaldehyde crosslink after washing; high values mean tight binding
# Conditions in all cases: protein: recombinant; tags: N-terminal GST; dsDNA, one strand shown
# [1] = target: T1, ERF (Homo sapiens, UniProt P50548 1-548)
# T1 sequence: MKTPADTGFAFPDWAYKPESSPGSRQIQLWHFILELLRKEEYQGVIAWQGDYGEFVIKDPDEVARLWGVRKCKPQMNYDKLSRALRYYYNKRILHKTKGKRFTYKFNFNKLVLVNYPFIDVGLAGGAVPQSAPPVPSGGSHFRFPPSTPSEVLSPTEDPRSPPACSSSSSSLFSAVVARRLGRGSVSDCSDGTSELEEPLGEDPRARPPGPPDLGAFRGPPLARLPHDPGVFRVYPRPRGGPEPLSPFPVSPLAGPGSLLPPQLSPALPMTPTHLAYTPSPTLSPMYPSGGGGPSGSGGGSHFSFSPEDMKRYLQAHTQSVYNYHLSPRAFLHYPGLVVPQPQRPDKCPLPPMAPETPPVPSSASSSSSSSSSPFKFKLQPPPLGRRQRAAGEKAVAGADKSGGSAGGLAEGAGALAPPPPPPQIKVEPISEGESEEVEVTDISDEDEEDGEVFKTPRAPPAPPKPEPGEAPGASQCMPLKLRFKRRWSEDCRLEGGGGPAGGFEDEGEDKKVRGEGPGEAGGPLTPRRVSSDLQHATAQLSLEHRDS
# In short: (§1)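 Yeast served to express human transcription factors as GST fusions, which were then captured on glutathione beads and labelled with DNA barcodes. Pooled with a tag-only sample, they were incubated with 200 nmole of a 16-mer random double-stranded DNA library for 30 min at room temperature in Tris/NaCl/DTT/glycerol buffer, washed, crosslinked with 0.1% formaldehyde, ligated by proximity, amplified by PCR and sequenced. Dividing each hexamer's read frequency for a factor by its frequency for the tag-only sample gives the binding signal.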
# [2] = target: T2, ETV3L (Homo sapiens, UniProt Q6ZN32 1-361)
# T2 sequence: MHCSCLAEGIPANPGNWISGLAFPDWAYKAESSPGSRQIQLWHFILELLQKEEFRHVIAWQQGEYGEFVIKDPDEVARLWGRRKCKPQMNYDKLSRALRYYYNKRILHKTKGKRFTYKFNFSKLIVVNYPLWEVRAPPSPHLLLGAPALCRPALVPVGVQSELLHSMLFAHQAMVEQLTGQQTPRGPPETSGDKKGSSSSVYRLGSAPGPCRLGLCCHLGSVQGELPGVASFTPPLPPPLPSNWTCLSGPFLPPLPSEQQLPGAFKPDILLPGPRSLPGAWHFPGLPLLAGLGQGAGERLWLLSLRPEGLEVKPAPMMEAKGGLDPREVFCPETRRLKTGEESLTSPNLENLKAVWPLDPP
# In short: as §1
# [3] = target: T3, ETS2 (Homo sapiens, UniProt P15036 1-469)
# T3 sequence: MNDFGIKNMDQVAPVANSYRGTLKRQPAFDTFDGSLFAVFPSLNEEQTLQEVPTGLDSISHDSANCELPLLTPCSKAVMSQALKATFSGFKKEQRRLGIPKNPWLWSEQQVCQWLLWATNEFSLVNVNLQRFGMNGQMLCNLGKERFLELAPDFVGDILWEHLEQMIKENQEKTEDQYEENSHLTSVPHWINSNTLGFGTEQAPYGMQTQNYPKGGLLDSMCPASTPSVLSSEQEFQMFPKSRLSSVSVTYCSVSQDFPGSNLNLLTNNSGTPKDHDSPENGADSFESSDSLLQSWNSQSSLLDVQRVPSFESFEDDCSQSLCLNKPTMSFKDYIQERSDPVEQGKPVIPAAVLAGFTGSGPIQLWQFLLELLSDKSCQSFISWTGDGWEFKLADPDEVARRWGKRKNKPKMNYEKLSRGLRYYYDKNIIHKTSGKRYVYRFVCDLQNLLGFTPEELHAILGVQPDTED
# In short: as §1
# [4] = target: T4, SPDEF (Homo sapiens, UniProt O95238 1-335)
# T4 sequence: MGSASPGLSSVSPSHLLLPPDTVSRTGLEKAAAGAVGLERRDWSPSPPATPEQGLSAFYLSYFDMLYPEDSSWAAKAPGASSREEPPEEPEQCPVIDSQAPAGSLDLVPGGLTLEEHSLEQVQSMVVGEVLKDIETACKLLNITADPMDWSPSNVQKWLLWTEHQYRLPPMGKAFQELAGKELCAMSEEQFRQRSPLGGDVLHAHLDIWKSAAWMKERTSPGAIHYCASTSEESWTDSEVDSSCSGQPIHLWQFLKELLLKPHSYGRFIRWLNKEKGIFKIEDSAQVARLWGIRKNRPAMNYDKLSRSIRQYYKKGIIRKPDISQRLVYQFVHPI
# In short: as §1
# [5] = target: T5, ETV7 (Homo sapiens, UniProt Q9Y603 1-341)
# T5 sequence: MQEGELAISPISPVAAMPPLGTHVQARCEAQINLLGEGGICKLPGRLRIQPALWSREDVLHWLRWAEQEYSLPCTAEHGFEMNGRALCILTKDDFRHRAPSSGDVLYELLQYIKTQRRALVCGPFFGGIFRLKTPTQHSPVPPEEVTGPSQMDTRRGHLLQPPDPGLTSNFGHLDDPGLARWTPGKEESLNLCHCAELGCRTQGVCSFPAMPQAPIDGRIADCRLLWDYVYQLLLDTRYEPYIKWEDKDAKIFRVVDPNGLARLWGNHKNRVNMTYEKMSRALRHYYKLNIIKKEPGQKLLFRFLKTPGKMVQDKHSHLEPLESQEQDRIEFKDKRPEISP
# In short: as §1
# [6] = target: T6, ELF5 (Homo sapiens, UniProt Q9UKW6-2 1-255)
# T6 sequence: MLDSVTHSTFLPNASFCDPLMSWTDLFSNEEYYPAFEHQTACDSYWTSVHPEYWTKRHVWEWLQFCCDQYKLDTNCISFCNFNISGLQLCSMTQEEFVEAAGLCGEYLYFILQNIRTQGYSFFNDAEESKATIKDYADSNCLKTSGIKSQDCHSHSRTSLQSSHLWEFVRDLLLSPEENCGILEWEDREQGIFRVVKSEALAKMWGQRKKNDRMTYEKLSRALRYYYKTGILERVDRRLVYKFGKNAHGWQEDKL
# In short: as §1
# [7] = target: T7, ETV3 (Homo sapiens, UniProt P41162-2 1-143)
# T7 sequence: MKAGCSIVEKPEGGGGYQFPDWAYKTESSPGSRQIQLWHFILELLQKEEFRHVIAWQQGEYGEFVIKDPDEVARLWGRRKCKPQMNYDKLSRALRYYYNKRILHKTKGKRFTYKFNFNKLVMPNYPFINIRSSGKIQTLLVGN
# In short: as §1
# [8] = target: ETV6 (Homo sapiens, UniProt P41212 1-452)
# In short: as §1
# ETV6, sequence (P41212 whole entry): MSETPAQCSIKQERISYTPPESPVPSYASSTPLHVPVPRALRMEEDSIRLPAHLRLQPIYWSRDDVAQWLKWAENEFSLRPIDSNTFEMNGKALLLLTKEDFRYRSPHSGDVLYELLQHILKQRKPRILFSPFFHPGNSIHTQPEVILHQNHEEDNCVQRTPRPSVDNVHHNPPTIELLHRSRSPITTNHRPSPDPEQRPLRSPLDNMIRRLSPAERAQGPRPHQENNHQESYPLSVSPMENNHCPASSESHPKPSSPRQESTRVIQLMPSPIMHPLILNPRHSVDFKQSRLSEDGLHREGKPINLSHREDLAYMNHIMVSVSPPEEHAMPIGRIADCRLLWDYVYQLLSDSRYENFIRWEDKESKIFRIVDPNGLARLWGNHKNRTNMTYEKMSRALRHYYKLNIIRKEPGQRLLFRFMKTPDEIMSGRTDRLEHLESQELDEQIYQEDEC
Sequence,binding signal [1],binding signal [2],binding signal [3],binding signal [4],binding signal [5],binding signal [6],binding signal [7],binding signal [8]
TAGTGT,"1.02 fold enrichment (6-mer frequency, TF over GST control)","1.04 fold enrichment (6-mer frequency, TF over GST control)","1.11 fold enrichment (6-mer frequency, TF over GST control)","1.18 fold enrichment (6-mer frequency, TF over GST control)","1.2 fold enrichment (6-mer frequency, TF over GST control)","1.14 fold enrichment (6-mer frequency, TF over GST control)","1.13 fold enrichment (6-mer frequency, TF over GST control)","1.02 fold enrichment (6-mer frequency, TF over GST control)"
GAAACA,"1.34 fold enrichment (6-mer frequency, TF over GST control)","1.4 fold enrichment (6-mer frequency, TF over GST control)","1.34 fold enrichment (6-mer frequency, TF over GST control)","1.3 fold enrichment (6-mer frequency, TF over GST control)","1.35 fold enrichment (6-mer frequency, TF over GST control)","1.39 fold enrichment (6-mer frequency, TF over GST control)","1.37 fold enrichment (6-mer frequency, TF over GST control)","1.45 fold enrichment (6-mer frequency, TF over GST control)"
CGGTTT,"1.23 fold enrichment (6-mer frequency, TF over GST control)","1.14 fold enrichment (6-mer frequency, TF over GST control)","1.2 fold enrichment (6-mer frequency, TF over GST control)","1.36 fold enrichment (6-mer frequency, TF over GST control)","1.2 fold enrichment (6-mer frequency, TF over GST control)","1.31 fold enrichment (6-mer frequency, TF over GST control)","1.22 fold enrichment (6-mer frequency, TF over GST control)","1.23 fold enrichment (6-mer frequency, TF over GST control)"
TTCCCC,"1.46 fold enrichment (6-mer frequency, TF over GST control)","1.69 fold enrichment (6-mer frequency, TF over GST control)","1.64 fold enrichment (6-mer frequency, TF over GST control)","1.43 fold enrichment (6-mer frequency, TF over GST control)","1.43 fold enrichment (6-mer frequency, TF over GST control)","2.17 fold enrichment (6-mer frequency, TF over GST control)","1.89 fold enrichment (6-mer frequency, TF over GST control)","1.73 fold enrichment (6-mer frequency, TF over GST control)"
ACCCTG,"1.04 fold enrichment (6-mer frequency, TF over GST control)","1.05 fold enrichment (6-mer frequency, TF over GST control)","1.01 fold enrichment (6-mer frequency, TF over GST control)","1.03 fold enrichment (6-mer frequency, TF over GST control)","1.04 fold enrichment (6-mer frequency, TF over GST control)","1.03 fold enrichment (6-mer frequency, TF over GST control)","1.13 fold enrichment (6-mer frequency, TF over GST control)","1.07 fold enrichment (6-mer frequency, TF over GST control)"
CTGACA,"1.21 fold enrichment (6-mer frequency, TF over GST control)","1.34 fold enrichment (6-mer frequency, TF over GST control)","1.22 fold enrichment (6-mer frequency, TF over GST control)","1.24 fold enrichment (6-mer frequency, TF over GST control)","1.37 fold enrichment (6-mer frequency, TF over GST control)","1.26 fold enrichment (6-mer frequency, TF over GST control)","1.24 fold enrichment (6-mer frequency, TF over GST control)","1.24 fold enrichment (6-mer frequency, TF over GST control)"
TAGATT,"1.37 fold enrichment (6-mer frequency, TF over GST control)","1.31 fold enrichment (6-mer frequency, TF over GST control)","1.13 fold enrichment (6-mer frequency, TF over GST control)","1.15 fold enrichment (6-mer frequency, TF over GST control)","1.22 fold enrichment (6-mer frequency, TF over GST control)","1.11 fold enrichment (6-mer frequency, TF over GST control)","1 fold enrichment (6-mer frequency, TF over GST control)","1.17 fold enrichment (6-mer frequency, TF over GST control)"
TTCATA,"1.19 fold enrichment (6-mer frequency, TF over GST control)","1.23 fold enrichment (6-mer frequency, TF over GST control)","1.15 fold enrichment (6-mer frequency, TF over GST control)","1.1 fold enrichment (6-mer frequency, TF over GST control)","1.12 fold enrichment (6-mer frequency, TF over GST control)","1.15 fold enrichment (6-mer frequency, TF over GST control)","1.16 fold enrichment (6-mer frequency, TF over GST control)","1.14 fold enrichment (6-mer frequency, TF over GST control)"
